Experimental findings from PubChem BioAssay (NCI) are described below.

Among the test systems are SR leukemia; RPMI-8226 leukemia; OVCAR-8 ovarian; OVCAR-5 ovarian; OVCAR-4 ovarian; SK-OV-3 ovarian; IGROV1 ovarian; OVCAR-3 ovarian; HS 578T breast; NCI/ADR-RES ovarian; T-47D breast; BT-549 breast; MDA-MB-435 melanoma; SW-620 colon; MCF7 breast; HCT-116 colon; KM12 colon; HCC-2998 colon.
What all share (assay): NCI-60 one-dose screen, 48 h (100 = growth as untreated, 0 = no growth, -100 = all killed)
Conditions in all cases: 10 µM unless noted

“And” between values parts separate entries of the source, which are not always exact repeats. Identical values can stand only once. The panel holds about 83,000 compounds, 20% with a hit somewhere; the sample as a whole holds those more often.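 Plates (96-well) were seeded with cells, treated with compound at one concentration, and incubated for 48 hours before percent growth was determined.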 The source made the active and inactive calls. How the source made its calls: active means growth percent below 10; inactive means the rest.

Turning to `C=C1C(=O)O[C@H]2[C@H]1CC/C(COC(=O)NC1CCC(O)CC1)=C\CC[C@@]1(C)O[C@@H]21` (stereo partly specified), the growth was 27.3% (inactive) and 23.4% (inactive) in the test with SR leukemia; 61.4% (inactive) and 54.9% (inactive) with RPMI-8226 leukemia; 77.1% (inactive) and 79.6% (inactive) with OVCAR-8 ovarian; 83.9% (inactive) and 83.6% (inactive) with OVCAR-5 ovarian; 77.8% (inactive) and 76% (inactive) with OVCAR-4 ovarian; 103% (inactive) and 104% (inactive) in the test with SK-OV-3 ovarian. Moreover, the growth in the test on IGROV1 ovarian was 97.4% (inactive) and 78.2% (inactive); in the test on OVCAR-3 ovarian it was 44.5% (inactive) and 46.5% (inactive); in the test on HS 578T breast, 92% (inactive) and 87.6% (inactive); with NCI/ADR-RES ovarian it was 99.8% (inactive) and 100% (inactive); with T-47D breast, 59.6% (inactive) and 47.6% (inactive); in the test on BT-549 breast, 83.3% (inactive) and 79.1% (inactive). In addition, the growth with MDA-MB-435 melanoma was 58.4% (inactive) and 54.8% (inactive); in the test on SW-620 colon, 27.4% (inactive) and 30.1% (inactive); with MCF7 breast, 75.2% (inactive) and 66.7% (inactive); in the test on HCT-116 colon it was 41.5% (inactive) and 33% (inactive); in the test with KM12 colon it was 96.8% (inactive) and 97.9% (inactive).

Regarding `Cc1cc(=O)[nH]c(O)c1C#N`, the growth is 94.8% (inactive) and 122% (inactive) in the test with SR leukemia; 119% (inactive) and 332% (inactive) in the test with RPMI-8226 leukemia; 105% (inactive) and 101% (inactive) in the test with OVCAR-8 ovarian; 93.7% (inactive) and 90% (inactive) in the test with OVCAR-5 ovarian; 99.8% (inactive) and 104% (inactive) with OVCAR-4 ovarian; 105% (inactive) and 96.2% (inactive) in the test on SK-OV-3 ovarian. Also, the growth is 100% (inactive) in the test on IGROV1 ovarian; 112% (inactive) with OVCAR-3 ovarian; 120% (inactive) and 109% (inactive) with HS 578T breast; 106% (inactive) and 105% (inactive) with NCI/ADR-RES ovarian; 97.2% (inactive) and 91% (inactive) in the test on T-47D breast; 100% (inactive) and 103% (inactive) with BT-549 breast. Also, the growth was 101% (inactive) and 103% (inactive) in the test on MDA-MB-435 melanoma; 102% (inactive) and 106% (inactive) with SW-620 colon; 97.3% (inactive) and 103% (inactive) with MCF7 breast; 100% (inactive) and 96.2% (inactive) in the test on HCT-116 colon; 101% (inactive) and 100% (inactive) with HCC-2998 colon; 108% (inactive) and 116% (inactive) in the test with KM12 colon.

`CNC(=O)c1cc(Oc2ccc(NC(=O)Nc3ccc(Cl)c(C(F)(F)F)c3)cc2)ccn1`: the growth was -8.61% (active) and 23.9% (inactive) in the test on SR leukemia; -11.5% (active) and -19.3% (active) with RPMI-8226 leukemia; 5.3% (active) and -16.5% (active) in the test with OVCAR-8 ovarian; 16.6% (inactive) and 15.4% (inactive) with OVCAR-5 ovarian; 26.2% (inactive) and 25.2% (inactive) in the test with OVCAR-4 ovarian; -20.9% (active) and 12.5% (inactive) in the test with SK-OV-3 ovarian. The growth is -24.8% (active) and -70.7% (active) in the test on IGROV1 ovarian; 18.9% (inactive) and 3.16% (active) with OVCAR-3 ovarian; -8.13% (active) in the test with HS 578T breast; -10.9% (active) and -12.5% (active) in the test on NCI/ADR-RES ovarian; -8.57% (active) and 7.49% (active) with T-47D breast; -1.7% (active) and 24.4% (inactive) in the test with BT-549 breast. Besides, the growth with MDA-MB-435 melanoma is -27.3% (active) and -35.2% (active); in the test on SW-620 colon it was 13.5% (inactive) and 5.39% (active); in the test on MCF7 breast, 2.9% (active) and 3.7% (active); in the test with HCT-116 colon it was 0.741% (active) and 9.24% (active); in the test with HCC-2998 colon, -25.4% (active); in the test with KM12 colon it was 2.65% (active) and -14.7% (active).

For `COc1ccc(/C(C#N)=C/c2ccccn2)cc1`, the growth was 91.1% (inactive) and 87.7% (inactive) in the test on SR leukemia; 93.8% (inactive) with RPMI-8226 leukemia; 103% (inactive) and 110% (inactive) in the test with OVCAR-8 ovarian; 110% (inactive) and 107% (inactive) with OVCAR-5 ovarian; 96.1% (inactive) and 93.9% (inactive) in the test with OVCAR-4 ovarian; 111% (inactive) and 126% (inactive) with SK-OV-3 ovarian. Also, the growth was 115% (inactive) and 113% (inactive) in the test with IGROV1 ovarian; 110% (inactive) and 130% (inactive) in the test on OVCAR-3 ovarian; 104% (inactive) and 309% (inactive) in the test on HS 578T breast; 101% (inactive) and 54.3% (inactive) in the test with NCI/ADR-RES ovarian; 88.7% (inactive) and 115% (inactive) in the test with T-47D breast; 103% (inactive) with BT-549 breast. For the same molecule, the growth in the test on MDA-MB-435 melanoma is 97% (inactive) and 106% (inactive); in the test with SW-620 colon, 112% (inactive) and 130% (inactive); in the test with MCF7 breast, 104% (inactive) and 102% (inactive); in the test with HCT-116 colon, 96.3% (inactive) and 104% (inactive); in the test on HCC-2998 colon, 97.7% (inactive) and 103% (inactive); in the test on KM12 colon, 101% (inactive) and 102% (inactive).

`NC(=O)C1CC2C=CC1C2` (stereo unspecified): the growth was 112% (inactive) and 105% (inactive) in the test with SR leukemia; 144% (inactive) and 87.5% (inactive) in the test on RPMI-8226 leukemia; 97% (inactive) and 95.1% (inactive) in the test on OVCAR-8 ovarian; 89.8% (inactive) and 95.3% (inactive) with OVCAR-5 ovarian; 107% (inactive) and 120% (inactive) with OVCAR-4 ovarian; 111% (inactive) and 121% (inactive) with SK-OV-3 ovarian. Further, the growth in the test on IGROV1 ovarian is 70.1% (inactive) and 87.3% (inactive); with OVCAR-3 ovarian, 93.2% (inactive) and 106% (inactive); in the test on HS 578T breast it was 110% (inactive) and 94.3% (inactive); in the test with NCI/ADR-RES ovarian, 108% (inactive) and 102% (inactive); in the test with T-47D breast it was 101% (inactive) and 100% (inactive); in the test on BT-549 breast, 93% (inactive) and 112% (inactive). The growth was 106% (inactive) and 100% (inactive) with MDA-MB-435 melanoma; 96.2% (inactive) and 97.5% (inactive) in the test with SW-620 colon; 100% (inactive) and 102% (inactive) in the test with MCF7 breast; 92.5% (inactive) and 91.5% (inactive) in the test on HCT-116 colon; 76.5% (inactive) and 110% (inactive) in the test on HCC-2998 colon; 112% (inactive) and 105% (inactive) with KM12 colon.

For the molecule `CN(C)CCC(=O)c1ccc(Cl)cc1`, the growth in the test on SR leukemia was 110% (inactive); in the test with RPMI-8226 leukemia, 75.4% (inactive) and 58% (inactive); with OVCAR-8 ovarian, 110% (inactive) and 105% (inactive); with OVCAR-5 ovarian, 117% (inactive) and 113% (inactive); in the test with OVCAR-4 ovarian, 105% (inactive) and 118% (inactive); with SK-OV-3 ovarian, 108% (inactive). Moreover, the growth is 100% (inactive) and 116% (inactive) in the test on IGROV1 ovarian; 115% (inactive) and 113% (inactive) in the test on OVCAR-3 ovarian; 112% (inactive) in the test with HS 578T breast; 114% (inactive) and 104% (inactive) in the test on NCI/ADR-RES ovarian; 110% (inactive) and 97.4% (inactive) with T-47D breast; 107% (inactive) and 98.8% (inactive) in the test on BT-549 breast. The growth is 113% (inactive) and 110% (inactive) in the test on MDA-MB-435 melanoma; 103% (inactive) and 108% (inactive) with SW-620 colon; 90.6% (inactive) and 86.2% (inactive) in the test on MCF7 breast; 101% (inactive) and 102% (inactive) with HCT-116 colon; 97.3% (inactive) in the test on HCC-2998 colon; 108% (inactive) and 109% (inactive) with KM12 colon.

`Cc1nn(-c2ccc(Cl)cc2)c2ncnc(N/N=C/c3ccccc3O)c12`: the growth in the test on SR leukemia was 4.8% (active) and 5.64% (active); in the test on RPMI-8226 leukemia, 37.1% (inactive) and 11.7% (inactive); in the test on OVCAR-8 ovarian it was 14.1% (inactive) and 14% (inactive); with OVCAR-5 ovarian, 47.5% (inactive) and 52.7% (inactive); with OVCAR-4 ovarian it was 19.5% (inactive) and 21.9% (inactive); in the test with SK-OV-3 ovarian it was 4.44% (active) and 10.8% (inactive). The growth in the test with IGROV1 ovarian is 23.9% (inactive) and 4.47% (active); in the test with OVCAR-3 ovarian, 34.9% (inactive) and 26.7% (inactive); in the test with HS 578T breast it was 81% (inactive) and 56.4% (inactive); in the test on NCI/ADR-RES ovarian it was 19.1% (inactive) and 10.5% (inactive); in the test with T-47D breast it was 13.3% (inactive) and 23.8% (inactive); with BT-549 breast, 36% (inactive) and 36.4% (inactive). The growth in the test with MDA-MB-435 melanoma is 27.3% (inactive) and 23.7% (inactive); in the test with SW-620 colon, 35.1% (inactive) and 31.5% (inactive); in the test on MCF7 breast, 8.28% (active) and 12.1% (inactive); with HCT-116 colon it was 26.7% (inactive) and 21.6% (inactive); in the test with HCC-2998 colon, 31% (inactive) and 39.7% (inactive); in the test on KM12 colon, 28.4% (inactive) and 22.2% (inactive).

In the case of `CN1CCN(Cc2occc(=O)c2O)CCN(C)CCN(Cc2occc(=O)c2O)CC1`, the growth was 79.5% (inactive) and 31.1% (inactive) with SR leukemia; 97.2% (inactive) and 29.5% (inactive) in the test on RPMI-8226 leukemia; 98.8% (inactive) and 64.2% (inactive) with OVCAR-8 ovarian; 104% (inactive) and 72.1% (inactive) in the test on OVCAR-5 ovarian; 102% (inactive) and 77% (inactive) with OVCAR-4 ovarian; 91% (inactive) and 49.5% (inactive) in the test with SK-OV-3 ovarian. The growth in the test with IGROV1 ovarian is 96.3% (inactive) and 54% (inactive); in the test with OVCAR-3 ovarian, 117% (inactive) and 28.6% (inactive); in the test on HS 578T breast, 90.4% (inactive) and 84.2% (inactive); in the test on NCI/ADR-RES ovarian, 105% (inactive) and 78.7% (inactive); in the test with T-47D breast, 93.8% (inactive) and 77.4% (inactive); in the test on BT-549 breast it was 97.1% (inactive) and 84% (inactive). For the same molecule, the growth in the test on MDA-MB-435 melanoma is 108% (inactive) and 47.3% (inactive); in the test on SW-620 colon, 113% (inactive) and 15.6% (inactive); in the test on MCF7 breast it was 91.6% (inactive) and 24.9% (inactive); in the test with HCT-116 colon it was 100% (inactive) and 10.6% (inactive); in the test on HCC-2998 colon, 112% (inactive) and 47.5% (inactive); in the test with KM12 colon, 109% (inactive) and 28.9% (inactive).

On to `OC(CSc1ccccc1)CN1CCN(c2cccc(Cl)c2)CC1` (stereo unspecified), for which the growth is 87.2% (inactive) and 102% (inactive) in the test on SR leukemia; 92.9% (inactive) and 97.3% (inactive) in the test with RPMI-8226 leukemia; 98.9% (inactive) and 101% (inactive) in the test on OVCAR-8 ovarian; 105% (inactive) and 96.9% (inactive) in the test with OVCAR-5 ovarian; 97.1% (inactive) and 107% (inactive) in the test on OVCAR-4 ovarian; 105% (inactive) and 107% (inactive) with SK-OV-3 ovarian. In addition, the growth was 105% (inactive) and 122% (inactive) in the test on IGROV1 ovarian; 120% (inactive) and 101% (inactive) in the test on OVCAR-3 ovarian; 118% (inactive) and 88.7% (inactive) with HS 578T breast; 99.6% (inactive) and 88.7% (inactive) in the test on NCI/ADR-RES ovarian; 90.3% (inactive) and 102% (inactive) in the test on T-47D breast; 97.7% (inactive) in the test with BT-549 breast. In addition, the growth is 114% (inactive) and 93.6% (inactive) with MDA-MB-435 melanoma; 105% (inactive) in the test with SW-620 colon; 102% (inactive) and 94% (inactive) with MCF7 breast; 93.3% (inactive) and 97.5% (inactive) in the test with HCT-116 colon; 106% (inactive) and 95% (inactive) in the test with HCC-2998 colon; 109% (inactive) and 101% (inactive) with KM12 colon.
